Measurements taken from PubChem BioAssay (Tox21).
Records with an inconclusive call do not appear. Entries that show only a call come without a potency. Values without a mark were called inactive. The source made the active and inactive calls. Calls follow the shape of the dose curve; as a rule, active = well fitted cell-killing curve with a large enough effect in the repeat runs; inconclusive = weak or mixed curves, or effect the other way; inactive = flat fitted curve, though single readings scatter.

Assay: qHTS RealTime-Glo MT Cell Viability Assay in HepG2 cells - 0 hour (AID 1224889); also: nearly all actives have a fitted effect of over 50% in size
Conditions: RealTime-Glo luminescence; series mostly up to 76.8 µM
Source text: U.S. Tox21 Program National Center for Advancing Translational Sciences [NCATS] NIH Chemical Genomics Center [NCGC] U.S. Environmental Protection Agency [EPA] National Institutes of Environmental Health Sciences [NIEHS] National Toxicology Program [NTP] U.S. Food and Drug Administration [FDA] Tox21 Assay Overview: Measure of cell viability is critical in the cell-base assay. Analysis of cell viability is necessary for the characterization of cell responses to cytotoxic drugs and environmental stress. A RealTime-Glo MT Cell Viability Assay to monitor cell viability in real time of continues cell culture during 40 hours of compound treatment was used to screen Tox21 10K library compounds in HepG2 cells. The RealTime-Glo MT Cell Viability Assay is a nonlytic, homogeneous, bioluminescent method to measure cell viability in real time using a simple, plate-based method. The assay involves adding NanoLuc luciferase and a cell-permeant prosubstrate to cells in culture. Viable cells reduce the proprietary prosubstrate to generate a substrate for NanoLuc luciferase. This substrate diffuses from cells into the surrounding culture medium, where it is rapidly used by the NanoLuc Enzyme to produce a luminescent signal. The signal correlates with the number of viable cells, making the assay well suited for cytotoxicity studies.
Tox21 Assay Protocol Summary: The mixture of HepG2 cell suspension and reagents were dispensed at 600cells/6 ul/well in 1536-well tissue culture treated black solid bottom plates using a Multidrop dispenser. After the assay plates were incubated at a 37 C/5% CO2 incubator for 5 hours, 23 nL of compounds dissolved in DMSO, positive and negative controls was transferred to the assay plate by a pintool work station. The plates were incubated at 37 C for 40 hours. The luminescence intensity were measured at 0h, 8h, 16h, 24h, 32h and 40h time points using ViewLux plate reader during compound treatment.

| Structure (SMILES) | Potency | activity change, negative = cytotoxicity |
| --- | --- | --- |
| Cc1ccc(-c2cc(C(F)(F)F)nn2-c2ccc(S(N)(=O)=O)cc2)cc1 | inactive |  |
| O=C(O)c1cn(-c2ccc(F)cc2)c2cc(N3CCNCC3)c(F)cc2c1=O | inactive |  |
| NC(N)=NC(=O)Cc1c(Cl)cccc1Cl | inactive |  |
| c1ccc2n[nH]nc2c1 | inactive |  |
| O | inactive |  |
| CCCCC(CC)COC(=O)CC(C(=O)OCC(CC)CCCC)S(=O)(=O)O (stereo not given) | inactive |  |
| OCCOCCN1CCN(C(c2ccccc2)c2ccc(Cl)cc2)CC1 (stereo not given) | inactive |  |
| CC(C)CCCCCCc1ccc(O)cc1 | inactive |  |
| Nc1ccc2cc3ccccc3cc2c1 | inactive |  |
| Nc1nc(=S)c2[nH]cnc2[nH]1 | inactive |  |
| CC(=O)OCC1=C(C(=O)O)N2C(=O)[C@@H](NC(=O)Cc3cccs3)[C@H]2SC1 | inactive |  |
| CC[C@H]1CN2CCc3cc(OC)c(OC)cc3[C@@H]2C[C@@H]1C[C@H]1NCCc2cc(OC)c(OC)cc21 | inactive |  |
| C=CS(=O)(=O)O | inactive |  |
| CN(C)c1ccc(C(=C2C=CC(=[N+](C)C)C=C2)c2ccccc2)cc1 | inactive |  |
| CCN(CC)CCOc1ccc(/C(=C(\Cl)c2ccccc2)c2ccccc2)cc1 | inactive |  |
| CCCN[C@H]1CCc2nc(N)sc2C1 | inactive |  |
| CCn1c2ccccc2c2cc(N)ccc21 | inactive |  |
| NNCCc1ccccc1 | inactive |  |
| O=C(Oc1ccccc1)c1ccccc1O | inactive |  |
| CC(C)CCOCc1ccccc1 | inactive |  |

| Structure (SMILES) | Potency | activity change, negative = cytotoxicity |
| --- | --- | --- |
| CN(C)c1ccc2nc3ccc(=[N+](C)C)cc-3sc2c1 | inactive |  |
| CCOc1ccc2c(c1)C(C)=CC(C)(C)N2 | inactive |  |
| C=CC(=O)OCCCCCCCC | inactive |  |
| Nc1cc(Cl)c(-c2cc(Cl)c(N)cc2Cl)cc1Cl | inactive |  |
| O=C(O)Cn1cnnn1 | inactive |  |
| O=C(OCc1ccccc1)c1ccc(O)cc1 | inactive |  |
| Cc1cccc(O)c1C | inactive |  |
| CC(C)(C)NC(=O)[C@@H]1CN(Cc2cccnc2)CCN1C[C@@H](O)C[C@@H](Cc1ccccc1)C(=O)N[C@H]1c2ccccc2C[C@H]1O | inactive |  |
| NC(Cc1ccc(Cl)cc1)C(=O)O (stereo not given) |  | -2.96% [at 0.29 µM] |
| COC(c1ccccc1)(c1ccccc1)[C@H](Oc1nc(C)cc(C)n1)C(=O)O | inactive |  |
| Cc1cc(Cc2cc(C)cc(C(C)(C)C)c2O)c(O)c(C(C)(C)C)c1 | inactive |  |
| O=C1NCC2(CCN(CCc3ccccc3)CC2)O1 | inactive |  |
| CCN1CCCC1CNC(=O)c1cc(S(=O)(=O)CC)c(N)cc1OC (stereo not given) | inactive |  |
| Nc1ccc(O)cc1 | inactive |  |
| Oc1c(Cl)cc(Cl)cc1Sc1cc(Cl)cc(Cl)c1O | inactive |  |
| CC(C)(O)CCC(C)(C)O | inactive |  |
| c1cnc2cc3c(cc2n1)C1CNCC3C1 | inactive |  |
| O=C(O)c1cc(Cl)cc(Cl)c1 | inactive |  |
| C#CC(C)(CC)OC(=O)c1ccccc1C(=O)O (stereo not given) | inactive |  |
| Nc1cc(S(=O)(=O)O)cc2cc(S(=O)(=O)O)cc(O)c12 | inactive |  |
